Experiment [1] can be described thus: qHTS assay to identify small molecule agonists of the hypoxia (HIF-1) signaling pathway - cell viability counter screen (AID 1224844; calls by dose curve; also: nearly all actives have a fitted effect of over 50% in size). An outline of the steps:
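HRE-bla ME-180 cells in medium with 0.5% dialyzed FBS were preincubated 5 hrs at 37C, exposed to compounds for 17 hrs, then viability was read as CellTiter-Glo luminescence after 30 min at room temperature, in the reporter wells.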
On the technique in general: Quantitative high-throughput screening tests each substance at several concentrations.

Experiment [2] in a line: qHTS assay to identify small molecule agonists of H2AX (AID 1224845; active = well fitted activation curve with a large enough effect in the signal ratio in the repeat runs, not every such curve was filed as active; the % refers to the signal ratio). An outline of the steps: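 Wild-type CHO-K1 cells plated overnight, then exposed 3 hr at 37C to compounds at 15 concentrations (0.76% DMSO). Lysed, then HTRF anti-pH2AX(S139)-cryptate/anti-H2AX-d2 detection after 24 hr at room temperature; emissions 665 and 620 nm.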
Experiment [3] in a line: qHTS assay to identify small molecule agonists of H2AX - cell viability counter screen (AID 1224847; calls by dose curve; also: nearly all actives have a fitted effect of over 30% in size; also: potency is read from the fitted curve at half-maximal effect). The gist of the method:
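CHO-K1 cells plated overnight at 37C, then exposed 3 h at 37C to compounds at 15 concentrations (0.76% DMSO final). Viability by CellTiter-Glo luminescence after 30 min at room temperature.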

Experiment [4] can be described thus: qHTS RealTime-Glo MT Cell Viability Assay in HepG2 cells - 24 hour (AID 1224867). Also: nearly all actives have a fitted effect of over 50% in size. Also: potency is read from the fitted curve at half-maximal effect. An outline of the steps: (§1)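 Tox21 10K library screened in qHTS format on HepG2 cells carrying RealTime-Glo reagents. Compounds were added after a 5 h preincubation, and the luminescent signal from continuous culture was measured repeatedly during 40 h treatment.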
Experiment [5] can be described thus: qHTS RealTime-Glo MT Cell Viability Assay in HEK293 cells - 32 hour (AID 1224868). Also: top concentration of the series differs between compounds; nearly all actives have a fitted effect of over 50% in size. The gist of the method: (§2)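 Luminescence generated by NanoLuc from substrate produced by living HEK293 cells served as the viability signal. Each value reflects the reading at its stated time point during continuous 40 h compound exposure at 37 C.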
A short description of experiment [6]: A CellTox Green Cytotoxicity Assay to monitor cytotoxicity in HEK293 cells - 0 hour (AID 1224869). Also: nearly all actives have a fitted effect of over 50% in size. Also: potency is read from the fitted curve at half-maximal effect. An outline of the steps:
(§3)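 HEK293 cells premixed with CellTox Green dye were seeded at 600 cells/well and left 5 h at 37 C/5% CO2 before pin transfer of 23 nL compound in DMSO. Fluorescence from dye bound to dead-cell DNA was read during 40 h treatment.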

Experiment [7] in a line: qHTS RealTime-Glo MT Cell Viability Assay in HepG2 cells - 40 hour (AID 1224870). Also: nearly all actives have a fitted effect of over 50% in size. Also: potency is read from the fitted curve at half-maximal effect. The gist of the method: (§4)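 HepG2 cells mixed with RealTime-Glo MT reagents (NanoLuc plus cell-permeant prosubstrate) were seeded at 600 cells/well, incubated 5 h at 37 C/5% CO2, then pinned with compounds in DMSO; nonlytic luminescence tracked viability during 40 h treatment.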
Experiment [8] in a line: A CellTox Green Cytotoxicity Assay to monitor cytotoxicity in HEK293 cells - 40 hour (AID 1224871). Also: nearly all actives have a fitted effect of over 45% in size. Also: potency is read from the fitted curve at half-maximal effect. The gist of the method:
as §3

Experiment [9] in a line: qHTS RealTime-Glo MT Cell Viability Assay in HEK293 cells - 16 hour (AID 1224872). An outline of the steps: as §2
Experiment [10] in a line: qHTS RealTime-Glo MT Cell Viability Assay in HepG2 cells - 8 hour (AID 1224873). Also: nearly all actives have a fitted effect of over 55% in size. The gist of the method: as §4
Experiment [11] can be described thus: qHTS RealTime-Glo MT Cell Viability Assay in HEK293 cells - 40 hour (AID 1224874). Also: nearly all actives have a fitted effect of over 50% in size. Also: potency is read from the fitted curve at half-maximal effect. Particulars: RealTime-Glo luminescence; max response: hits give low values. An outline of the steps:
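HEK293 cells mixed with RealTime-Glo reagents (NanoLuc plus cell-permeant prosubstrate) at 600 cells/well, preincubated 5 h at 37 C/5% CO2, then given 23 nL compound in DMSO. Nonlytic luminescence from viable cells was read at 0, 8, 16, 24, 32 and 40 h.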

Experiment [12] in a line: A CellTox Green Cytotoxicity Assay to monitor cytotoxicity in HEK293 cells - 24 hour (AID 1224875). Also: nearly all actives have a fitted effect of over 45% in size. Also: potency is read from the fitted curve at half-maximal effect. An outline of the steps: as §3
The nature of experiment [13]: A CellTox Green Cytotoxicity Assay to monitor cytotoxicity in HepG2 cells - 16 hour (AID 1224876). Also: nearly all actives have a fitted effect of over 45% in size. Also: potency is read from the fitted curve at half-maximal effect. The gist of the method:
(§5)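 HepG2 cells were seeded together with the CellTox Green dye at 600 cells/well, left 5 h at 37 C/5% CO2, then given compounds in DMSO. Fluorescence from dye bound to dead-cell DNA was read repeatedly over 40 h of treatment at 37 C.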

Experiment [14] in a line: qHTS RealTime-Glo MT Cell Viability Assay in HepG2 cells - 32 hour (AID 1224877). Also: nearly all actives have a fitted effect of over 55% in size. Also: potency is read from the fitted curve at half-maximal effect. The gist of the method: as §1
Experiment [15] is described as follows: A CellTox Green Cytotoxicity Assay to monitor cytotoxicity in HepG2 cells - 24 hour (AID 1224878). Also: nearly all actives have a fitted effect of over 45% in size. Also: potency is read from the fitted curve at half-maximal effect. An outline of the steps: as §5
The nature of experiment [16]: A CellTox Green Cytotoxicity Assay to monitor cytotoxicity in HepG2 cells - 40 hour (AID 1224879). Also: nearly all actives have a fitted effect of over 40% in size. Also: potency is read from the fitted curve at half-maximal effect. An outline of the steps: as §5
Experiment [17] is described as follows: qHTS assay to identify small molecule agonists of the estrogen related receptor (ERR) signaling pathway from Tox21 library (AID 1224849; calls by dose curve; also: nearly all actives have a fitted effect of over 15% in size). To be noted: ERR reporter cell line, ONE-Glo luciferase, 18 h; at 92.4 µM (top of the series) unless noted. The gist of the method:
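ERR reporter cell line (NTP) seeded, rested 6 h at 37 C/5% CO2, then pinned with Tox21 compounds in DMSO. After 18 h at 37 C, ONE-Glo luciferase luminescence was read following 30 min at room temperature.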

Experiment [18] is described as follows: qHTS assay to identify small molecule agonists of the hypoxia (HIF-1) signaling pathway (AID 1224846; active = well fitted activation curve with a large enough effect in the signal ratio in the repeat runs, not every such curve was filed as active; the % refers to the signal ratio). An outline of the steps:
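HRE-bla ME-180 cells (beta-lactamase reporter under hypoxia response element) were plated at 2,000 cells/well in medium with 0.5% dialyzed FBS, rested 5 hrs, then given compounds in DMSO for 17 hrs at 37C, 5% CO2. Reporter induction was read with CCF4-AM FRET substrate.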

The nature of experiment [19]: qHTS assay to identify small molecule antagonists of the estrogen related receptor (ERR) signaling pathway from Tox21 library (AID 1224848). Also: nearly all actives have a fitted effect of over 50% in size. Also: potency is read from the fitted curve at half-maximal effect. The gist of the method: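 Screening used an ERR reporter line supplied by NTP, exposed for 18 h at 37 C to library compounds delivered in DMSO. Signal was luciferase luminescence developed with ONE-Glo at room temperature for 30 min.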

This note sets out measurements from PubChem BioAssay (Tox21).

A number with no mark means an inactive call. Records with an inconclusive call do not appear. The source made the active and inactive calls. Unless noted, calls follow the shape of the dose curve; as a rule, active = well fitted curve in the direction sought with a large enough effect in the repeat runs; inconclusive = weak or mixed curves; inactive = no such curve, though single readings can be large; an effect the other way counts as inactive or inconclusive.
% is scaled to controls: 0 for no effect and ±100 for the full control effect.

Consider `CN1C(=O)CC(c2ccccc2)C1=O` (configuration not stated), for which the Potency entry in experiment [1], in [2], in experiment [3], in experiment [4], in experiment [5] and in experiment [6] was “inactive” each time. In addition, the Potency result in experiment [7], in experiment [8], in experiment [9], in experiment [12], in [13] and in experiment [14] was “inactive” throughout. Besides, the Potency result in experiment [15] and in experiment [16] was “inactive” throughout. Also, the compound was called inactive in experiment [10]. The max response in experiment [11] was 11.9%.

Consider `ICCc1ccccc1`, for which the activity change, positive = activation in [17] is -17.9%. Moreover, the Potency in experiment [4] was 19.1 µM (active); in experiment [7] it was 9.57 µM (active); in experiment [14], 12.1 µM (active). Also, the Potency result in experiment [5], in experiment [6], in experiment [9], in experiment [13], in experiment [15] and in experiment [16] was “inactive” each time. Moreover, the call in experiment [10] was inactive. Besides, in experiment [11], the max response was 22.5%.

As to `CCCCNC(=S)NCCCC`, the Potency result in experiment [2], in [3], in experiment [4], in experiment [5], in experiment [6] and in experiment [7] was “inactive” each time. Besides, the Potency entry in [8], in experiment [9], in [12], in [13], in experiment [14] and in experiment [15] was “inactive” in each case. The Potency entry in [16] is “inactive”. The call in experiment [18] and in experiment [10] was inactive. The Potency in experiment [19] was 68.6 µM (active). In addition, the activity change, positive = activation in experiment [17] is -66.6%. Also, the max response in experiment [11] is -21.7%.

In the case of `CC(C)(CO)[C@@H](O)C(=O)NCCC(=O)O`, the Potency entry in experiment [1], in [2], in experiment [3], in experiment [19], in experiment [4] and in experiment [5] was “inactive” each time. In addition, the Potency entry in experiment [6], in experiment [7], in experiment [8], in [9], in experiment [12] and in [13] was “inactive” throughout. Also, the Potency entry in [14], in [15] and in [16] was “inactive” in each case. Besides, the activity change, positive = activation in experiment [17] was 7.16%. In experiment [10], the call was inactive. The max response in [11] was 4.63%.

Consider `CC(C)NC[C@@H](O)COc1cccc2ccccc12`, for which the Potency entry in experiment [1], in [2], in [3], in experiment [4], in experiment [5] and in experiment [6] was “inactive” in each case. The Potency entry in experiment [7], in experiment [8], in experiment [9], in experiment [12], in experiment [13] and in experiment [14] was “inactive” throughout. For the same compound, the Potency entry in experiment [15] and in experiment [16] was “inactive” each time. Moreover, the call in [10] was inactive. Moreover, in experiment [11], the max response was -27.3%.

As to `CC1(C)C(=O)N(Cl)C(=O)N1Br`, the Potency entry in experiment [1], in experiment [2], in experiment [4], in [5], in experiment [6] and in [7] was “inactive” each time. Further, the Potency result in [8], in experiment [12], in experiment [13], in experiment [14] and in experiment [16] was “inactive” in each case. Further, the compound was called inactive in experiment [18]. Also, in [11], the max response is 17%.

As for `Cc1ccc(C=O)s1`, the Potency entry in experiment [1], in [3], in experiment [19], in experiment [4], in [5] and in [7] was “inactive” each time. Also, the Potency result in [9] and in experiment [14] was “inactive” each time. Besides, the call in experiment [18] and in [10] was inactive. For the same compound, the activity change, positive = activation in [17] was 3.35%. The Potency in [6] is 24.5 µM (active); in experiment [8], 43.6 µM (active); in experiment [12] it was 43.6 µM (active); in [13], 27.5 µM (active); in [15], 38.9 µM (active); in experiment [16], 27.5 µM (active). In addition, the max response in [11] was 5.96%.

As for `Cc1nc(N)nc(N)c1-c1ccc(Cl)c(Cl)c1`, the Potency entry in [1], in experiment [4], in [6], in [7], in [8] and in [9] was “inactive” each time. The Potency result in experiment [12], in [13], in experiment [14] and in [16] was “inactive” throughout. The outcome in experiment [18] and in experiment [10] was inactive. Further, the Potency in experiment [3] is 1.24 µM (active); in experiment [19] it was 0.944 µM (active); in experiment [11], 1.07 µM (active). Further, in experiment [17], the activity change, positive = activation was -56.5% [at 42.5 µM].
